# Data taken from PubChem BioAssay AID1851 (National Center for Advancing Translational Sciences (NCATS), 2009).
# Hit rate of the full screen: of about 16,000 compounds, about 5,700 (36%) were called active. Another 24% or so got no clear call; they are omitted. The list shows a part of the results. A number with no mark means an inactive call. The call rests on the fitted dose curve; in most records, active means well fitted curve in the direction sought with a large enough effect; inconclusive means small, poorly fitted or top-dose-only effect, or effect the other way; inactive means no such curve, though single readings can be large or run the other way.
# Target: Cytochrome P450 1A2 (Homo sapiens) (UniProt P05177)
# Sequence (P05177 whole entry, looked up): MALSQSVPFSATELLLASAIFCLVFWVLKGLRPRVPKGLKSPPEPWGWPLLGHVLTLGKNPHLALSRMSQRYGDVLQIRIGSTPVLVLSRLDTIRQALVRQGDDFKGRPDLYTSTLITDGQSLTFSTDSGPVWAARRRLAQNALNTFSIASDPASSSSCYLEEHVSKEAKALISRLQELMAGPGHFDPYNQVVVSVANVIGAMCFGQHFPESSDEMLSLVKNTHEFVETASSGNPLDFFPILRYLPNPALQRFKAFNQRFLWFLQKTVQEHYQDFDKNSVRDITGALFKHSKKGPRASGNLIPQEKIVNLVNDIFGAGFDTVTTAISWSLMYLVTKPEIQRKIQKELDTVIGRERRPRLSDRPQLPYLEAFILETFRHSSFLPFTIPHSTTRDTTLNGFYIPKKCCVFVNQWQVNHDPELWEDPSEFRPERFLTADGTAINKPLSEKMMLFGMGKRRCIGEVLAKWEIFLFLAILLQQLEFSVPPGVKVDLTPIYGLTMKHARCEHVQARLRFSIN
# Assay: Cytochrome panel assay with activity outcomes
# Settings: recombinant CYP, pro-luciferin dealkylation, luminescence, p450-cyp1a2; series mostly up to 57.1 µM
# On the % scale 0 is the no-effect control and ±100 the full control effect.
Compound,AC50,"activity, negative = inhibition"
CCOc1nc(NCCc2ccc(OC)c(OC)c2)nc(NC(C)(C)CO)n1,5.01 µM (active),
CCn1c2ccc(Cl)cc2c2nc3ccccc3nc21,0.501 µM (active),
Cc1ccc(NC(=O)C2CCN(S(C)(=O)=O)CC2)cc1,inactive,
CC(=O)Nc1ccc(S(=O)(=O)NC2(C(F)(F)F)NC(=O)N(c3ccc(Cl)cc3)C2=O)cc1 (centres undefined),inactive,
Nc1ccc(S(=O)(=O)Nc2ccccn2)cc1,inactive,
CO[C@@H]1COC(=O)[C@H]2CCCN2C(=O)C/C=C\[C@@H](C)[C@H](OC)COC(=O)[C@H]2CCCN2C(=O)C/C=C\[C@H]1C,,-18.1% [at 11.4 µM]
CC(CC(=O)O)(CC(=O)O)C(=O)O,,-5.85% [at 11.4 µM]
COc1ccc(CCn2c3c(c(=O)[nH]c2=O)C(NC(=O)c2cccs2)(C(F)(F)F)C(=O)N3)cc1OC (centres undefined),inactive,
COc1ccc(CNc2ncncc2-c2cccc(NS(C)(=O)=O)c2)c(OC)c1,15.8 µM (active),
CCSc1nc2ccccc2n1C(=O)/C=C\c1ccc(OC)c(OC)c1,6.31 µM (active),
CCN=C(N)CSS(=O)(=O)O,,-10.1% [at 11.4 µM]
O=C1C2C3C=CC([C@@H]2C(=O)N1C1CCCCC1)[C@H]1C(=O)N(C2CCCCC2)C(=O)C31 (some centres undefined),inactive,
CCCN(CC1CC1)c1nc(C)nc(Nc2c(Cl)cc(Cl)cc2Cl)c1Cl,inactive,
Cc1cccc(NC2(C(F)(F)F)N=C(c3ccccc3)NC2=O)n1 (centres undefined),inactive,
CCNc1ncc2nc(-c3cn(C)c4ccccc34)c(=O)n(C)c2n1,0.1 µM (active),
Cc1cnc(CNc2ccnc(-c3cccc(C#N)c3)n2)cn1,1.26 µM (active),
COc1ccc2nccc(C(=O)O)c2c1,inactive,
COc1ccc(N2CC(C(=O)OCC(=O)c3cccc(OC)c3)CC2=O)cc1 (centres undefined),20 µM (active),
Cc1ccc2nc(Nc3nc(-c4ccccc4)cc(=O)[nH]3)nc(C)c2c1,4.47 µM (active),
CC1(C)Cc2ccccc2C(N/N=C/c2cccc(F)c2)=N1,11.2 µM (active),
CCOC(=O)CCN1C(=O)[C@H]2[C@@H]3[C@H](O)C=CC(=O)[C@H]3CC[C@H]2C1=O,,-6.05% [at 11.4 µM]
CN(C)c1ccc(-c2cncnc2-n2ccnc2)cc1,2.51 µM (active),
O=C(c1cccc(F)c1)N1CCC2(CCN(Cc3ccccc3)CC2)CC1,inactive,
CCCn1c(C)nc2c(c1=O)c1nc3ccccc3nc1n2CCC1=CCCCC1,25.1 µM (active),

Compound,AC50,"activity, negative = inhibition"
CCc1nc2c(c(SC)nn2-c2ccccc2)c(N)c1C(=O)OC,0.631 µM (active),
FC(F)(F)c1ccccc1-c1nc(Nc2ccncc2)c2ccccc2n1,10 µM (active),
COC(=O)[C@@]1(Cc2ccccc2)[C@H]2c3cc(C(=O)N4CCCC4)n(Cc4ccsc4Br)c3C[C@H]2CN1C(=O)c1ccccc1,inactive,
COc1ccc(-n2c(=S)[nH]c3cc(C(=O)NCCCN4CCCC4=O)ccc3c2=O)cc1,25.1 µM (active),
O=P(Cc1cc[n+]([O-])cc1)(c1ccccc1)c1ccccc1,inactive,
Cc1noc(C)c1C(=O)N1CCC2(CC1)CCN(c1ccncc1)CC2,inactive,
COc1cccc(-c2nc(NCCc3c[nH]c4ccc(OC)cc34)c3ccccc3n2)c1,1.58 µM (active),
O=C(COc1ccc(-c2ccccc2)cc1)N/N=C/c1ccccc1Br,5.01 µM (active),
C[C@@H]1NC(=O)[C@@H](C)COC(=O)[C@H](C)NC(=O)[C@@H](C)COC1=O,,0.211% [at 11.4 µM]
COCC(=O)N1CCC[C@@]2(CCN(C(=O)Nc3cccc(F)c3)C2)C1,inactive,
Cc1cc(NC(=S)NC(=O)CC(C)C)ccc1Br,5.62 µM (active),
CS(=O)(=O)Nc1cccc(-c2cncnc2-n2ccnc2)c1,15.8 µM (active),
Cc1cccc(OCC(=O)N/N=C\C=C\c2ccc3c(c2)OCO3)c1C,5.01 µM (active),
COc1ccc(C(=O)NCCCN2CCOCC2)cc1OC,inactive,
CC(=O)Nc1ccc(NC(=O)C2CCN(S(=O)(=O)c3cccc4nonc34)CC2)cc1,inactive,
Cc1cnc(CNc2nc(-c3ccccc3C(F)(F)F)nc3ccccc23)cn1,12.6 µM (active),
Cc1ccc2nc(NC(=O)COC(=O)c3ccc(Br)o3)sc2c1,4.47 µM (active),
CC(C)=CCC/C(C)=C/CO/N=C1/C[C@@H](O)[C@@H](O)[C@@H]2[C@@H]3C(=O)N(Cc4ccc5c(c4)OCO5)C(=O)[C@H]3CC[C@@H]12,,-3.81% [at 11.4 µM]
O=C(N[C@@]1(C(=O)O)C[C@@H]1c1ccccc1)c1ccccc1,,2.45% [at 11.4 µM]
COc1cccc(-n2ccnc2SCC(=O)Nc2nccs2)c1,1.26 µM (active),
CN1CCN(c2ncnc3ccc(-c4cccc(C#N)c4)cc23)CC1,1.26 µM (active),
COc1ccc(CNC(=O)/C=C/c2ccc(OCCCF)cc2)cc1,inactive,
CN(C)CCn1nnnc1SCC1=C(C(=O)O)N2C(=O)[C@@H](NC(=O)Cc3csc(N)n3)[C@@H]2SC1,,-6.52% [at 25.6 µM]
O=C(O)c1cccc(CN2CCCCC2)c1,,-16.7% [at 11.4 µM]

Compound,AC50,"activity, negative = inhibition"
O=C(Nc1ccc2nc(-c3ccc(Br)o3)[nH]c2c1)c1ccco1,3.55 µM (active),
O=S(=O)(O)[C@@H](CO)c1ccccc1 (tested in a mixture with another compound),,-1.9% [at 2.29 µM]
O=c1c(-c2cccc(Cl)c2)nc2cncnc2n1C1CC1,0.631 µM (active),
Cc1noc(C)c1C(=O)N1CCC[C@@]2(CCN(C(=O)NC(C)C)C2)C1,inactive,
Cc1nc2c(C(=O)N3CCOCC3)cnn2c(C)c1Cc1ccc(Cl)cc1,15.8 µM (active),
CCOC(=O)c1c(C)nc2sc3c(=O)n(-c4ccc(OC)cc4)nnc3c2c1-c1ccc(OC)cc1,inactive,
Cn1c(=O)[nH]c(=O)c2c1nc(CN1CCOCC1)n2CCCO,inactive,
CC(=O)N(/N=C/c1cccc(C)c1)c1nc(-c2ccc(Br)cc2)cs1,1.41 µM (active),
Cc1cc(C)cc(N(C(=O)c2ccccn2)C(C(=O)NC2CCCCC2)c2cccs2)c1 (centres undefined),inactive,
O=C(Nc1cccc(F)c1)N1CCC2(CC1)CCN(C(=O)c1csnn1)CC2,inactive,
CN(CCO)c1cc(Sc2nc3ccccc3s2)c2nonc2c1[N+](=O)[O-],14.1 µM (active),
Cc1cccc(C)c1NC(=O)CS(=O)CC(=O)NCCCc1ccccc1 (centres undefined),inactive,
Cc1ccc(C(=O)N2CCN(c3ccc(C(F)(F)F)cn3)CC2)cc1,14.1 µM (active),
O=C(C[C@@H](c1ccccc1)N1CCCCC1)c1ccccc1,1.26 µM (active),
CCc1cc2c(nc1CC)CCN(CC/C(C)=N/OC[C@@H](O)[C@@H]1O[C@@H]3OC(C)(C)O[C@@H]3[C@H]1O)C2,,-14.1% [at 11.4 µM]
Cn1c(Oc2ccccc2)c(C=O)c2ccccc21,7.08 µM (active),
C=CCn1c(COc2ccccc2)nnc1SCC(=O)N/N=C/c1ccc(C)cc1,3.55 µM (active),
COc1ccc(CCNc2nc(-c3cccnc3)cs2)cc1OC,0.355 µM (active),
CCCCCCCCC(=O)NCc1cc(OC)c(O)cc1I,12.6 µM (active),
O=S1(=O)C=C(Oc2ccc3ccccc3c2)c2ccccc21,1.26 µM (active),
COc1cccc(N=Cc2c[nH][nH]c2=O)c1,1 µM (active),
CCc1cccc(CC)c1NC(=O)CN(CC(=O)O)CC(=O)O,,-9.69% [at 25.6 µM]
Cc1noc(C)c1C(=O)N1CCC2(CCCN(Cc3nccs3)C2)CC1,inactive,
CC(C)N(CCNC(=O)C1CCC(=O)N1Cc1ccc(F)cc1)Cc1ccccc1 (centres undefined),inactive,

Compound,AC50,"activity, negative = inhibition"
O=C(Nc1cccc(F)c1)N1CC2(CCN(C(=O)c3cnccn3)CC2)C1,inactive,
CC(C)n1cc(/C=C2/SC(=O)N(CC(=O)Nc3ccc4c(c3)OCO4)C2=O)c2ccccc21,inactive,
O=C(CC(c1ccccc1)c1ccccc1)Nc1ccc2c(c1)OCCO2,10 µM (active),
CC(C)(C)CC(C)(C)c1ccc(OCOCCOCCO)c(Cc2cc(C(C)(C)CC(C)(C)C)cc(Cc3cc(C(C)(C)CC(C)(C)C)ccc3OCOCCOCCO)c2OCOCCOCCO)c1,inactive,
COC(=O)Nc1nc2ccc(C(=O)c3cccs3)cc2[nH]1,0.794 µM (active),
Cn1c(SCC(=O)NC2CC2)nnc1-c1cccc(NC(=O)c2ccccc2F)c1,inactive,
Cc1ccc(C(=O)C(OC(=O)CN2C(=O)c3ccccc3C2=O)c2ccccc2)cc1 (centres undefined),inactive,
COc1ccc(/C=N/n2cnc3c([nH]c4ccc(Br)cc43)c2=O)cc1CN1CCOCC1,12.6 µM (active),
CC1(C)CCC=[N+]1[O-],inactive,
C[C@H](CN(C)C)C(O)(c1ccccc1)c1ccccc1,,5.76% [at 11.4 µM]
Cc1noc(C)c1-c1ccc2ncnc(NCc3ccccc3)c2c1,3.16 µM (active),
COc1cccc(Cn2c(=O)c(-c3ccccc3)nc3cnc(N4CCN(C)CC4)nc32)c1,inactive,
O=c1c2c(-c3ccc(Cl)cc3)csc2nc2n1CCC2,1.26 µM (active),
COc1cccc([C@@H]2Oc3ccc(OC)cc3/C(=N/O[C@@H](C)CN3CCCc4nc(C)c(C)cc43)[C@@H]2O)c1,,2.03% [at 11.4 µM]
CCCC[C@@H]1C[C@H]1C(NC(=O)c1ccccc1)c1ccccc1 (some centres undefined),2.51 µM (active),
Cc1cccc(NC(=O)Cn2c(=O)oc3ccccc32)c1,15.8 µM (active),
O=C(c1cnccn1)N1CCC2(CC1)CCN(c1ncccn1)CC2,inactive,
COc1ccccc1NC(=O)CN1CCN(C2c3ccccc3-c3ccccc32)CC1,15.8 µM (active),
COc1ccc2c(c1)OC1=C(C(=O)CCC1)C2C1=C(O)CCCC1=O (centres undefined),7.08 µM (active),
Cc1c(C)n(C)c2ccc(C(=O)Nc3cccc4ccccc34)cc12,2 µM (active),
CCCc1c(O)c2ccccc2n(-c2ccccc2)c1=O,14.1 µM (active),
CCCc1ncc(C[n+]2ccccc2C)c(N)n1,inactive,
